# Reference: ChEMBL document CHEMBL1961873, “Compounds: GSK PKIS; Assays: Nanosyn kinase panel” (2012)
# What was measured:
# [1] = biological target: Sphingosine kinase 1 (Homo sapiens) (UniProt Q9NYA1); conditions: at 1 µM;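 also: mean SPHK1 inhibition value reported from the GSK PKIS kinase panel screen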
# [2] = biological target: T1, Sphingosine kinase 2 (Homo sapiens) (UniProt Q9NRA0); conditions: at 0.1 µM
# T1 sequence (whole entry): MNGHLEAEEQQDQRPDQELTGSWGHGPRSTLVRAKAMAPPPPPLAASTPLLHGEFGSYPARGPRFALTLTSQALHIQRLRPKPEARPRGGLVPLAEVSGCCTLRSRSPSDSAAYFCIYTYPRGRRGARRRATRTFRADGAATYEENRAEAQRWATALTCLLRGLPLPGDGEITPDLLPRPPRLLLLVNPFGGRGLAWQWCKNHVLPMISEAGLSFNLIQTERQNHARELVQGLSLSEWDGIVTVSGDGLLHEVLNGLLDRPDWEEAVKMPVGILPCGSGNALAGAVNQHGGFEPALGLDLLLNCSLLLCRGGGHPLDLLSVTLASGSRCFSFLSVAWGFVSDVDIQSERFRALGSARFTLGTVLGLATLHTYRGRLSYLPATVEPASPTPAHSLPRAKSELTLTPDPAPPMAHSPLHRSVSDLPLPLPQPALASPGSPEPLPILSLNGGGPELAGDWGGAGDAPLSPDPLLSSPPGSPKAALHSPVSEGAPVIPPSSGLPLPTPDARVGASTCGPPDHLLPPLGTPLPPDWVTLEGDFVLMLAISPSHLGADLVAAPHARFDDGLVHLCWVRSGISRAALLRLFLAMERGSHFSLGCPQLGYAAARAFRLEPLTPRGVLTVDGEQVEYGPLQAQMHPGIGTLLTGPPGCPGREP
# [3] = biological target: T1, Sphingosine kinase 2 (Homo sapiens); conditions: at 1 µM
# [4] = biological target: Casein kinase II subunit alpha (Homo sapiens) (UniProt P68400); conditions: at 0.1 µM
# Casein kinase II subunit alpha (Homo sapiens), sequence (P68400 whole entry, looked up): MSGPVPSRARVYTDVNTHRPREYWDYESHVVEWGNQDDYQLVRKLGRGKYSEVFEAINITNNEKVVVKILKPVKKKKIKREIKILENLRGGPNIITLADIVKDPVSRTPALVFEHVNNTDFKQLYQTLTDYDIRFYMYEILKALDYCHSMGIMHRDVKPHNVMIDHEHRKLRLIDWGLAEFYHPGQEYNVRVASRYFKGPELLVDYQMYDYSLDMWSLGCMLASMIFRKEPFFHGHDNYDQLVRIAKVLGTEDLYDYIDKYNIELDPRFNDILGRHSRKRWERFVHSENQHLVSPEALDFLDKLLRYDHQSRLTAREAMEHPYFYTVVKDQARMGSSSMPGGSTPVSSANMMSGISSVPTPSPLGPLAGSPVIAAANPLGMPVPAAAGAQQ
# [5] = biological target: Casein kinase II subunit alpha (Homo sapiens) (UniProt P68400); conditions: at 1 µM
# [6] = biological target: T2, Inhibitor of nuclear factor kappa-B kinase subunit alpha (Homo sapiens) (UniProt O15111); conditions: at 0.1 µM
# T2 sequence (whole entry): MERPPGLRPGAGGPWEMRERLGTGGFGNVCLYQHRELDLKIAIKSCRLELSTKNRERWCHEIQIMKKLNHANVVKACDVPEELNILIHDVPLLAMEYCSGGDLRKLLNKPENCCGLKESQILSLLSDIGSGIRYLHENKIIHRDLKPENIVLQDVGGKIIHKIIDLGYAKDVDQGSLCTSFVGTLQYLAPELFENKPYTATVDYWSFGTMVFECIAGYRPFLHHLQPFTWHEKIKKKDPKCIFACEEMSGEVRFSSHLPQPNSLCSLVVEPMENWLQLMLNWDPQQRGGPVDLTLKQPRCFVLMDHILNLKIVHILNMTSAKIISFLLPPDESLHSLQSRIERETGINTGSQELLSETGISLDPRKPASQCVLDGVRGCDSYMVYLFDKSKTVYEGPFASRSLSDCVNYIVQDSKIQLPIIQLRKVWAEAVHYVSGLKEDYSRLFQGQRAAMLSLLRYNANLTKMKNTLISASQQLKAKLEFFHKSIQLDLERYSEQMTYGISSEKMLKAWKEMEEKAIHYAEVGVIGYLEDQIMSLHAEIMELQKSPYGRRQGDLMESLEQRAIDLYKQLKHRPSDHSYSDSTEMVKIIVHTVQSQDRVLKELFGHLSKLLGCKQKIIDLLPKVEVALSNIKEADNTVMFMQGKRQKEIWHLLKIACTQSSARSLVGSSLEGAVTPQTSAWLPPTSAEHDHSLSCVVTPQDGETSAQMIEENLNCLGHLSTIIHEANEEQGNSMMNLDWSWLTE
# [7] = biological target: T2, Inhibitor of nuclear factor kappa-B kinase subunit alpha (Homo sapiens); conditions: at 1 µM
# [8] = biological target: T3, Inhibitor of nuclear factor kappa-B kinase subunit beta (Homo sapiens) (UniProt O14920); conditions: at 0.1 µM
# T3 sequence (whole entry): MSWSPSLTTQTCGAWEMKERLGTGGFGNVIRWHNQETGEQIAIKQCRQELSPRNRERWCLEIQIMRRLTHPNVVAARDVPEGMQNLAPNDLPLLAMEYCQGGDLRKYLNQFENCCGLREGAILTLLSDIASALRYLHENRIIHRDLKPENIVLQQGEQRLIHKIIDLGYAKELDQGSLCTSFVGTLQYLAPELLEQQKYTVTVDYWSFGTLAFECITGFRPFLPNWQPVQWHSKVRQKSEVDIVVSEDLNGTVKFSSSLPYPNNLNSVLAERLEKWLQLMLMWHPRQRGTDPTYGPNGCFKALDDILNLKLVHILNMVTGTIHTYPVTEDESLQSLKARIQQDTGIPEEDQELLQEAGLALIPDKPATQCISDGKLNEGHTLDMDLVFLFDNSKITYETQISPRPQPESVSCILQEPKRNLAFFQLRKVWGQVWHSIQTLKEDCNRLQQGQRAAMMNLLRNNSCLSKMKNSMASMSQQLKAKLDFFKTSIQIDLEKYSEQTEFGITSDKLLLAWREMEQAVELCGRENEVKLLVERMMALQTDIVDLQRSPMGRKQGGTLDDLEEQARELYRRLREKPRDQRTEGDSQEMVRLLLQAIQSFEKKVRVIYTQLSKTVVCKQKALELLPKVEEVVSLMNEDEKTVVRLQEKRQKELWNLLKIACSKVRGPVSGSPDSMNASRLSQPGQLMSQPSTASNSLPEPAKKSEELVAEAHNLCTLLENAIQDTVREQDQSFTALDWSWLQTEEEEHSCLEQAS
# [9] = biological target: T3, Inhibitor of nuclear factor kappa-B kinase subunit beta (Homo sapiens); conditions: at 1 µM
# [10] = biological target: T4, Inhibitor of nuclear factor kappa-B kinase subunit epsilon (Homo sapiens) (UniProt Q14164); conditions: at 0.1 µM
# T4 sequence (whole entry): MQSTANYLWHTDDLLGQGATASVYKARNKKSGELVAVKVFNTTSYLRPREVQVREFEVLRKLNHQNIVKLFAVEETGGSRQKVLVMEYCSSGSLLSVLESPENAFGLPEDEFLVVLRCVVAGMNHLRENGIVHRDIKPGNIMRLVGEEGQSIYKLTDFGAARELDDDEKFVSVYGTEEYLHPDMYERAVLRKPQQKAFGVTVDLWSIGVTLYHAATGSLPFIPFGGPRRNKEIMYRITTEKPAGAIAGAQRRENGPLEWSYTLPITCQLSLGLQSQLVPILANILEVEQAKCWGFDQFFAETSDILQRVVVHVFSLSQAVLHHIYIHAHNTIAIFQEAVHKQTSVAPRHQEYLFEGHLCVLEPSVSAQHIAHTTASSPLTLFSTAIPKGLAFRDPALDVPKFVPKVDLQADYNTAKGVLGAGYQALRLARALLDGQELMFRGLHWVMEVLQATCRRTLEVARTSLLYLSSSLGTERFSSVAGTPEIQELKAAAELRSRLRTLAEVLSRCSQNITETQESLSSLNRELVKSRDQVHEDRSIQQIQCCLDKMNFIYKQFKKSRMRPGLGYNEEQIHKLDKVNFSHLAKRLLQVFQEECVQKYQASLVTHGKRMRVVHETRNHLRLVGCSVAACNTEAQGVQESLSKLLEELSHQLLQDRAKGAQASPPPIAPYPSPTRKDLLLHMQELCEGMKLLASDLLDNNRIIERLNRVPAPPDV
# [11] = biological target: T4, Inhibitor of nuclear factor kappa-B kinase subunit epsilon (Homo sapiens); conditions: at 1 µM
# [12] = biological target: T5, Serine/threonine-protein kinase Nek1 (Homo sapiens) (UniProt Q96PY6); conditions: at 0.1 µM
# T5 sequence (whole entry): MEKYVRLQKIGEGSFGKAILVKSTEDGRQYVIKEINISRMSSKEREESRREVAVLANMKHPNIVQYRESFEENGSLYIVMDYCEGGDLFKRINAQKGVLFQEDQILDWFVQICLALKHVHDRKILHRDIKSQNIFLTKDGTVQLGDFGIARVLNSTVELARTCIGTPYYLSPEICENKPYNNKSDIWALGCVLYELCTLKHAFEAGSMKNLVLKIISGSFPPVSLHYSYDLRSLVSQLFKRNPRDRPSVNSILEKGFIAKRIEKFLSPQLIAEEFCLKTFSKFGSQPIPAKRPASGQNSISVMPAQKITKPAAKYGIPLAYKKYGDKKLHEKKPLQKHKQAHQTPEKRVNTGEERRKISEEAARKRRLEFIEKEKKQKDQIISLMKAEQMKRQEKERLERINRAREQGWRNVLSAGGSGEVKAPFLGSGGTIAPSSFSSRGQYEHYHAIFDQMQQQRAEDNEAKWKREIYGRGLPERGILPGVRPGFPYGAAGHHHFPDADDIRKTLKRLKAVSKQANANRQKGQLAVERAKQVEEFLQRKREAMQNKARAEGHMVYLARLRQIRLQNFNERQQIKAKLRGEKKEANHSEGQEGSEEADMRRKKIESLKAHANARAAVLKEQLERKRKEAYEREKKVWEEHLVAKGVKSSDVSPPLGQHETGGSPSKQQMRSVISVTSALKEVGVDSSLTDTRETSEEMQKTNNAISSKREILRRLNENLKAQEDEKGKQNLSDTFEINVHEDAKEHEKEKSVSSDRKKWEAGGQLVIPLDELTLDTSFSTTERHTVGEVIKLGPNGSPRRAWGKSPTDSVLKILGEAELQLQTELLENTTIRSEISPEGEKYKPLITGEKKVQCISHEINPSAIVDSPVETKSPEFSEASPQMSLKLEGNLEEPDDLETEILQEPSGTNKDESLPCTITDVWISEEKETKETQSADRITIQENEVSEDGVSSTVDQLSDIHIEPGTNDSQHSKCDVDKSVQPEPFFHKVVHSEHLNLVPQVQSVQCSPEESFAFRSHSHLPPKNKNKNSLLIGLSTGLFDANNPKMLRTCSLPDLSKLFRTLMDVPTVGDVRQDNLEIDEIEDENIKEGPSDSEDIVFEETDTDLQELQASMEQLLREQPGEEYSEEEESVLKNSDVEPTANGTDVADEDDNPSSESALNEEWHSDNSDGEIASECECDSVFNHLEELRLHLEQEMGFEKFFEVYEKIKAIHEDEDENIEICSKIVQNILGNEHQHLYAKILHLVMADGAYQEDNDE
# [13] = biological target: T5, Serine/threonine-protein kinase Nek1 (Homo sapiens); conditions: at 1 µM
# [14] = biological target: T6, Serine/threonine-protein kinase Nek2 (Homo sapiens) (UniProt P51955); conditions: at 0.1 µM
# T6 sequence (whole entry): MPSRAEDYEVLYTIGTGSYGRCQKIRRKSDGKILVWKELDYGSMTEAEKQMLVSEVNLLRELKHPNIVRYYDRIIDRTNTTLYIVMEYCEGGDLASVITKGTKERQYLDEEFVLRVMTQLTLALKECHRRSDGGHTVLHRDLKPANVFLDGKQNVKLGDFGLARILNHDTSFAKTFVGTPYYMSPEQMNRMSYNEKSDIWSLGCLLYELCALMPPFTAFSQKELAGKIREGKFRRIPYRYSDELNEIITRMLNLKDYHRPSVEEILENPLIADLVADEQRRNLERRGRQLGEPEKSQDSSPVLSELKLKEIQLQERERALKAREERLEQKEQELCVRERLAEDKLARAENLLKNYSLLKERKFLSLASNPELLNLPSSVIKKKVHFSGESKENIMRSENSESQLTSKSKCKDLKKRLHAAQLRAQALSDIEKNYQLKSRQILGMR
# [15] = biological target: T6, Serine/threonine-protein kinase Nek2 (Homo sapiens); conditions: at 1 µM
# [16] = biological target: Serine/threonine-protein kinase Nek6 (Homo sapiens) (UniProt Q9HC98); conditions: at 0.1 µM
# Serine/threonine-protein kinase Nek6 (Homo sapiens), sequence (Q9HC98 whole entry): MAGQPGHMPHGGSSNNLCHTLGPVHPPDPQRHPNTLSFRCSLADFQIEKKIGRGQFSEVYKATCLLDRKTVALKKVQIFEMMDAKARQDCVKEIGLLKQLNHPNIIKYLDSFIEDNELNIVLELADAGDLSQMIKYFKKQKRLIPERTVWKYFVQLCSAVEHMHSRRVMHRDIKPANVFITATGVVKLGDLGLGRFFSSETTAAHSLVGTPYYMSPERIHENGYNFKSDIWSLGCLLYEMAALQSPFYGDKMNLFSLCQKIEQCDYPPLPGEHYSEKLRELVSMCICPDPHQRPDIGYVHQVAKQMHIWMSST
# [17] = biological target: Serine/threonine-protein kinase Nek6 (Homo sapiens) (UniProt Q9HC98); conditions: at 1 µM
# [18] = biological target: Serine/threonine-protein kinase Nek7 (Homo sapiens) (UniProt Q8TDX7); conditions: at 0.1 µM
# Serine/threonine-protein kinase Nek7 (Homo sapiens), sequence (Q8TDX7 whole entry, looked up): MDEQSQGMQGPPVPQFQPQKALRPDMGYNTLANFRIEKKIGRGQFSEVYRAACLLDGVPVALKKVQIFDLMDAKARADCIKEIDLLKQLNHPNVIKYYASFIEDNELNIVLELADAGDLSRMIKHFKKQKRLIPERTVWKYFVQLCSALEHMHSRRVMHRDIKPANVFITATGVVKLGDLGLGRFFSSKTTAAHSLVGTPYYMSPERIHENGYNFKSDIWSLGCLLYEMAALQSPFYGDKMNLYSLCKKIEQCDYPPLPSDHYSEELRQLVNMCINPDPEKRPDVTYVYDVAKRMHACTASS
# [19] = biological target: Serine/threonine-protein kinase Nek7 (Homo sapiens) (UniProt Q8TDX7); conditions: at 1 µM
# [20] = biological target: T7, Serine/threonine-protein kinase Nek9 (Homo sapiens) (UniProt Q8TD19); conditions: at 0.1 µM;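 also: reported value is the mean percent inhibition of NEK9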
# T7 sequence (whole entry): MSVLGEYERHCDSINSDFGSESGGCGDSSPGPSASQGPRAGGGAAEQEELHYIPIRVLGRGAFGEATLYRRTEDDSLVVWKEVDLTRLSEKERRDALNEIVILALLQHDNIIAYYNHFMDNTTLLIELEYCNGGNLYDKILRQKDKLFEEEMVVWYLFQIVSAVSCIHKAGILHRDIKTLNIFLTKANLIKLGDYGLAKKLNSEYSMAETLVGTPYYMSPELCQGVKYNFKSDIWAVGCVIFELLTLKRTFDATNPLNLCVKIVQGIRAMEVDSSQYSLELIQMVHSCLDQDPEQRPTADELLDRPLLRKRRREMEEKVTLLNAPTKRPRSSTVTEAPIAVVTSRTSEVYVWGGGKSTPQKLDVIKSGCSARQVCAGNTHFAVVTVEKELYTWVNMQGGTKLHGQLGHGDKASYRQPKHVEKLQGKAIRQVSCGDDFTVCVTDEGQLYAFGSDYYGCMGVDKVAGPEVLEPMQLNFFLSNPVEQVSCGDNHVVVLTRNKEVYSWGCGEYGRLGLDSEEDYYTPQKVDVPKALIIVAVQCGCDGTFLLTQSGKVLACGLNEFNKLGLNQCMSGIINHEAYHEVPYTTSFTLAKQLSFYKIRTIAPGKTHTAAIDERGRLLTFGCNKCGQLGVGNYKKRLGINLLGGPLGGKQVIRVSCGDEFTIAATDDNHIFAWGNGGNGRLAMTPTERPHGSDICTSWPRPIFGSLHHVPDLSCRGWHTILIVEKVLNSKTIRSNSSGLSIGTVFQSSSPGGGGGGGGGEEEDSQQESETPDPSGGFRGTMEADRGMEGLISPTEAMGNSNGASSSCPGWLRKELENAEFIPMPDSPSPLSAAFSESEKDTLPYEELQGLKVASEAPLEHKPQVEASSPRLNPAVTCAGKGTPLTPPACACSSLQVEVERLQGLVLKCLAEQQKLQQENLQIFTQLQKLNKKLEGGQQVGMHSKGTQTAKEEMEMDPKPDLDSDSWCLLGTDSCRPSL
# Sphingosine kinase 1 (Homo sapiens), sequence (Q9NYA1 whole entry): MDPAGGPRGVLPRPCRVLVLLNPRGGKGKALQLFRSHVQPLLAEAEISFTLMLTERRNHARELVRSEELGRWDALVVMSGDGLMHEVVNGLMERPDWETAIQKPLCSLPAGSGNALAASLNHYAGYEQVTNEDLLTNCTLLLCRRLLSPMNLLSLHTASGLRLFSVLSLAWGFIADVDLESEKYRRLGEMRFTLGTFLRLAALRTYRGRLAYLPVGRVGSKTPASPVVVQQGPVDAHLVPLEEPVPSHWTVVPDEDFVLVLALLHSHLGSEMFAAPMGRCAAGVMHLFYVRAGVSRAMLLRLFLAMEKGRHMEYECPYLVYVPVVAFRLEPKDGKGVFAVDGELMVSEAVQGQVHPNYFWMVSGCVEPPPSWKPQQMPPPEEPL
Structure (SMILES),inhibition [1] [%],inhibition [2] [%],inhibition [3] [%],inhibition [4] [%],inhibition [5] [%],inhibition [6] [%],inhibition [7] [%],inhibition [8] [%],inhibition [9] [%],inhibition [10] [%],inhibition [11] [%],inhibition [12] [%],inhibition [13] [%],inhibition [14] [%],inhibition [15] [%],inhibition [16] [%],inhibition [17] [%],inhibition [18] [%],inhibition [19] [%],inhibition [20] [%]
CC(=O)Nc1cccc(C#Cc2cncnc2Nc2ccc(OCc3cccc(F)c3)c(Cl)c2)n1,0.51,1.73,-0.13,2.14,9.24,2.26,-1.99,-3.08,2.94,2.95,1.53,-2.25,1.58,-2.96,-1.9,1.43,4.26,-4.17,-3.8,0.45
CN1CCC(C(=O)Nc2n[nH]c3nnc(-c4ccccc4)cc23)CC1,-3.46,-0.94,-2.16,6.73,12.2,6.86,1.13,11.4,12.4,7.37,6.54,2.01,4.86,5.31,4.22,2.59,0.5,5.74,4.97,12.7
